# Data from ChEMBL document CHEMBL3988442, “University of Dundee, Small-Polar-MMV Screening Library” (2021).
# The whole screen tested about 48,000 compounds, of which about 13,000 (27%) showed an effect of 50% or more. The list shows a part of the results.
# Tested on: Wolbachia pipientis
# Assay: Anti-Wolbachia Cell-Based Screen
# Format: functional
# Set-up: scale not given: in the data most compounds retested in dose-response had high values
# Details: 5 µM
row,Structure (SMILES),Percent Effect [%]
1,N#CCCN(CC1CCOC1)Cn1ccc(-c2ccsc2)n1 (centres undefined),-9.852
2,Cc1cc(F)ccc1N1CCCC(NC(=O)CCc2ccncc2)C1 (centres undefined),111.2
3,Cn1ccc2c(-c3nccc(N)n3)ccnc21,-30.17
4,NC(=O)CCN1C(=O)CC(Cc2ccc(F)cc2)C1=O (centres undefined),3.459
5,CCO[C@@H]1CC[C@H]2[C@H]1OCCN2S(=O)(=O)C1CC1,110.7
6,O=C(c1cc(Cl)c2c(c1)OCCO2)N1CCCC(n2cncn2)C1 (centres undefined),-4.605
7,COc1ccccc1CN1C(=O)O[C@@H]2CN(c3nc(C)cc(C)n3)C[C@@H]21,-8.092
8,CCC(Nc1nnnn1-c1ccccc1)C(=O)Nc1ccccc1C (centres undefined),-5.481
9,O=C(O)C(F)(F)F.O=C([C@@H]1COC[C@H]2CN(C3CCOCC3)C[C@H]21)N1CCOCC1,8.462
10,CCC(C(=O)NCc1noc(Cc2cccs2)n1)n1cccn1 (centres undefined),-1.383
11,COCc1noc(-c2ccc(N3CCCC3c3nccs3)nc2)n1 (centres undefined),1.711
12,Cc1ccc(=O)n(Cc2nc(C(C)OCC(C)C)no2)n1 (centres undefined),-10.1
13,Cc1cccc(CN2CCC(n3cc(CCO)nn3)CC2)c1C,4.105
14,CCCS(=O)(=O)N1CCN(c2cc(-n3cccc3)nc(C)n2)CC1,64.17
15,CC(NC1(CNC(=O)C(C)(C)C#N)CCOCC1)c1ccccc1 (centres undefined),-5.654
16,CCOc1ccc(NC(C)C(=O)NCCc2cccs2)cc1CO (centres undefined),-30.37
17,CN1CCN(C2CCN(Cc3ccc(Cl)s3)CC2)C1=O,-8.107
18,Cc1cnc(C)c(N2CCN(CC3CCCO3)CC2)n1 (centres undefined),94.75
19,COCCN1CCC(CNC(=O)C2(S(C)(=O)=O)CCCC2)CC1,-5.804
20,CS(=O)(=O)c1ccc(CNC(=O)NCc2cc[nH]n2)cc1,1.077
21,CC(C)(C)c1coc([C@@H]2COCCN2CC2CC2)n1,-8.42
22,CCN1CC2(CC1=O)CN(C(=O)NC(C)C)CCN(C(=O)C(C)C)C2 (centres undefined),117.3

row,Structure (SMILES),Percent Effect [%]
1,O=S(=O)(C1CC1)N1CCO[C@H]2[C@H](OCC3CC3)CC[C@@H]21,103.2
2,CCOC(=O)[C@H]1[C@@H](O)C(=O)N(C)C12CCN(C(=O)CC1CCCC1)CC2,108.5
3,O=C(N1CCOCC1)N1C(CN2CCOCC2)[C@]2(O)CC[C@H]1CC2 (some centres undefined),118.3
4,CCNC(=O)[C@@H]1C[C@@H](N)CN1Cc1ccc(Sc2ccc(C)cc2)o1,5.501
5,Cc1ncc(C(=O)N2CCCC(n3cccn3)C2)s1 (centres undefined),111.9
6,CC(C)c1noc(CCC(=O)NCC2CCS(=O)(=O)C2)n1 (centres undefined),6.847
7,Cc1nn(C)cc1-c1ccnc(N2CCSCC2)n1,-11.35
8,O=C(NC1CC1)c1cnc2n1CCCC2,4.998
9,Cc1cc(C(=O)N[C@H]2CN(CCC(N)=O)C[C@@H]2C2CC2)sc1C,6.856
10,CN(Cc1ccco1)C(=O)Nc1ccc(=O)n(C)c1,2.905
11,CC(NC(=O)C1CCCC1)c1nncn1C(C)C (centres undefined),0
12,CS(=O)(=O)CCC(=O)N1C[C@@H]2CC[C@H](C1)N(Cc1ccccc1)C2=O,8.046
13,CCOC(=O)C1CCN(C(=O)Cn2ccc3cc(Br)ccc32)CC1,16.73
14,Cc1nnc(N2CCN(C(=O)NC3CC3)CC2)c(C(N)=O)c1C,-22.89
15,NC(=O)c1cc(C2CCCN(C(=O)CCc3cccs3)C2)n[nH]1 (centres undefined),95.12
16,CC(C)(C)C(C#N)NC(=O)c1ccc(Oc2cccnc2)cc1 (centres undefined),2.212
17,CC1CCN(S(=O)(=O)N2C[C@H](c3ccccc3)[C@@H](N)C2)CC1,-3.535
18,COCC(=O)N1CCN(Cc2cccnc2)c2ncccc2C1.O=C(O)C(F)(F)F.O=C(O)C(F)(F)F,107.3
19,O=C(NCCNc1ccc(C(F)(F)F)cn1)c1ccoc1,28.2
20,C[C@@H]1CN(S(=O)(=O)N2CCCC2)C[C@@]1(O)C1CC1,-6.629
21,CS(=O)(=O)N1CCC[C@]2(C[C@@H](Oc3ncccc3F)CO2)C1.O=C(O)C(F)(F)F,-13.76
22,O=C(NCCc1cscn1)c1coc(CN2CCOCC2)c1,-2.273

row,Structure (SMILES),Percent Effect [%]
1,CC(Cc1ccco1)NC(=O)NCc1ncnn1C (centres undefined),9.946
2,Cc1cnc2n(c1=O)C(CC(=O)NCc1cccnc1)CS2 (centres undefined),115
3,O=C([C@H]1CCCO1)N1CC[C@@H](O)[C@@H]1Cc1ccccc1,97.77
4,CCC(=O)N1CC[C@H](O)[C@@H]1Cc1ccccc1,99.45
5,Cc1nc(NC(=O)C(C)N2CCN(c3cnccn3)CC2)sc1C (centres undefined),1.711
6,COCCN1C[C@H]2[C@@H](C1)N(C(=O)c1cccs1)CC[C@H]2OC,-4.854
7,CCC1=N[C@@]2(CC[C@@H]3CN(C(=O)NCC(C)C)C[C@@H]32)C(=O)N1CC(C)C,-11.82
8,CN(C)C(=O)N[C@@H]1CN(C2CCOCC2)[C@@H]2CCCO[C@@H]21.O=C(O)C(F)(F)F,-11.3
9,COC[C@@]12CCC[C@@H]1CN(C(=O)CN(C)C)C2.O=C(O)C(F)(F)F,107.5
10,CCn1nc2c(cc1=O)CN(CC(=O)Nc1nccs1)CC2,-22.28
11,O=C(NCC1CCCO1)c1coc(Cn2cnc3ccccc32)n1 (centres undefined),1.583
12,CC(=O)N1CCC(NC(=O)NCCCc2cn[nH]c2C)CC1,-4.714
13,CNC(=O)[C@H]1C[C@H]2OCC[C@H]2N(CCOc2ccc(Cl)cc2)C1.O=C(O)C(F)(F)F,-0.765
14,COc1ccc(C(=O)NS(=O)(=O)c2ccc(C#N)cc2C(F)(F)F)cc1,-4.886
15,Cn1nccc1C(=O)N1CCCN(CCCc2ccccc2)CC1,-12.37
16,CCCOC(=O)C(C)Sc1nnnn1C1CCOCC1 (centres undefined),-23.26
17,COC(=O)NCCC(=O)NC(c1ccc(Cl)cc1)C(F)(F)F (centres undefined),-2.05
18,COC[C@@]12CCC[C@@H]1CN(C(=O)Cc1ccccn1)C2.O=C(O)C(F)(F)F,87.04
19,COCCOc1ccc(NC(=O)C2CC(=O)N(CC3CC3)C2)cn1 (centres undefined),88.01
20,CS(=O)(=O)N1CCN2C(=O)N(C3CCCCC3)C[C@H]2C1,-8.389
